Compounds with a hit are over-represented: about 2.8% of the library has one in this group of screens.
MITF TRPM1 inh = reduces MITF-dependent TRPM1 promoter luciferase signal; inhibition, % at 12.5 µM; actives 0.83% (n = 330,000); SK-MEL-5 TRPM1 promoter luciferase, 24 h; AID 488899;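 active = mean inhibition across replicates of 60% or more, whatever share of single replicates reaches that level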
Shn3 3UTR inh = reduces Shn3 3'UTR luciferase signal in osteoblasts; Clone20 osteoblast Shn3 3'UTR firefly luciferase, 24 h; inhibition, % at 12.5 µM; actives 0.52% (n = 360,000);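 active = mean inhibition of at least 75% with every replicate also reaching 75%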
Peg3 promoter = reduces Peg3 promoter-driven luciferase expression in HeLa; HeLa PEG-Prom luciferase reporter, luminescence, overnight; inhibition, % at 20 µM; AID 588405; actives 1.7% (n = 360,000);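 active = inhibition of at least 50% at 20 µM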
HIF-2a inh = HIF-2a inhibition; 786-0 RCC cells HIF-2a reporter, luciferase luminescence, overnight; inhibition, % at 18.8 µM; actives 0.72% (n = 360,000); AID 624352;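 active = inhibition of the luminescence signal of 40% or more relative to plate controls, in a single-dose primary screen at 18.75 µM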
CF NFkB block = inhibitors of cystic fibrosis induced NF-kB; KKLEB NF-kB-GFP reporter, PAF-induced, GFP fluorescence overnight; AID 588850; actives 0.86% (n = 360,000); inhibition, % at 5 µM;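 active = at least 50% inhibition at 5 µM, scaled per plate between neutral and stimulator controls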;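 also: PAF is a Pseudomonas aeruginosa culture filtrate used as stimulus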
KKLEB cytotox = reduces viability of KKLEB cystic fibrosis airway cells; activity change (cytotoxicity), % at 5 µM; actives 0.36% (n = 360,000); AID 602141; KKLEB CF airway cells viability, ATPlite luminescence, overnight; active compounds read low; cells stimulated with P. aeruginosa culture filtrate;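 active = corrected activity change at or below -50% at 5 µM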
Of the large screens only hits and unclear results are named; the others gave an inactive call.

NCc1ccc(S(N)(=O)=O)cc1	KKLEB cytotox -50.8
CCOC(=O)Nc1cc(N)ncn1	none
CCCOc1ccc(C(=O)c2ccccc2C(=O)OC2CCOC2=O)cc1OCCC (configuration not stated)	none
NC(=O)c1ccsc1NC(=O)COC(=O)c1c(F)cccc1Cl	none
COc1cc(-c2cc(=O)c3c(O)cc(O)cc3o2)cc(OC)c1OC	none (no result: MITF TRPM1 inh)
Cc1cc(N/N=C/c2ccc(N(C)C)cc2)c2ccccc2n1	none
CCOC(=O)c1c(C)n(-c2ccc(C)cc2)c2ccc(OCC(O)CN3CCN(C)CC3)cc12 (configuration not stated)	Peg3 promoter 78
CC1CNCCN1S(=O)(=O)c1cccc2cnccc12 (configuration not stated)	none
N#CC1=C(N)SC(N)=C(C#N)C1c1ccnc2ccccc12	none
O=C(O)c1cccc(N2C(=O)C=CC2=O)c1	none (no result: MITF TRPM1 inh)
Cc1cccc(N2C(=O)C(Oc3ccc(Cl)cc3Cl)C2C(=O)O)c1C (configuration not stated)	none
CN(CC1CCCO1)S(=O)(=O)c1ccc(C(=O)Nc2nc(-c3ccccn3)cs2)cc1 (configuration not stated)	Shn3 3UTR inh 90.1, Peg3 promoter 54.4
C[C@@H]1C[C@H]2[C@@H]3C[C@H](F)C4=CC(=O)C=C[C@]4(C)[C@@]3(F)[C@@H](O)C[C@]2(C)[C@@]1(O)C(=O)COC(=O)C(C)(C)C	CF NFkB block 76
CCCCCC(O)CCCC(=O)O (configuration not stated)	none
CCCC[C@@H](CNC)NC[C@H](NCCCCC1CCCCC1)C(C)C	MITF TRPM1 inh 77.6, Peg3 promoter 103.6
CC[C@]12c3[nH]c4ccc(OC)cc4c3CCN1C(=O)C(CC(=O)NCCc1ccccn1)C[C@@H]2C(=O)N1CCN(C(=O)C2CC2)CC1 (some centres not stated)	none
CNC(=O)COC(=O)c1ccc2c(c1)S(=O)(=O)c1ccccc1C2=O	none (no result: MITF TRPM1 inh)
Cc1c(O)ccc(/C=N/Nc2nc(-c3cccnc3)nc3ccccc23)c1O	CF NFkB block 61
O=C1/C(=C\c2cc(Br)cc(Br)c2O)SC(=S)N1Cc1ccccc1	Peg3 promoter 73
CC1(C)OC2OC(C3COC(=O)O3)C(OC(=O)c3ccccc3)C2O1 (configuration not stated)	none
O=C(CCN1C(=O)/C(=C/c2ccccc2Cl)SC1=S)N1CCCC1	Peg3 promoter 73, CF NFkB block 53
CC(C)(C)c1ccc(C(=O)NCCN2CCOCC2)cc1	none
Cc1ccc(C(=O)N/C(=C\c2ccc(-c3cccc([N+](=O)[O-])c3)o2)C(=O)NCCCN2CCOCC2)cc1	Peg3 promoter 94
COC1=C(Nc2ccc(OC)cc2)C(=O)c2ccccc2C1=O	none
CCC(=O)NC(c1ccco1)c1cc(Cl)c2cccnc2c1O (configuration not stated)	none
Cc1nc(N2CCN(C)CC2)c2sc(=S)n(-c3ccccc3)c2n1	none
COc1ccc(CNC(=O)[C@@H]2CC=C[C@@H]3CCN(Cc4ccc(Cl)c(Cl)c4)C(=O)[C@@H]32)cc1	none
C=CCC[C@H](Cc1ccc(F)cc1)C(=O)OC[C@@H](Cc1c[nH]c2ccccc12)NC(=O)[C@@H](CC=C)CC(=O)N[C@@H](CO)Cc1ccccc1	none
CCCC(=O)Nc1ccc(-c2csc(N/N=C\c3ccncc3)n2)cc1	Peg3 promoter 68.0
Cc1ccc(NC(=S)NNC(=S)Nc2ccc(C)cc2C)cc1	CF NFkB block 57
COc1cccc(OC)c1Nc1nc(C)nc2c1nnn2Cc1ccccc1Cl	none
Cn1c(=O)c2c(SCC(=O)N3CCCc4ccccc43)nc(CC(C)(C)C)nc2n(C)c1=O	HIF-2a inh 53
O=C(CSc1nc2ccccc2c(=O)n1-c1ccc(SC(F)F)cc1)Nc1ccc(N2CCOCC2)cc1	CF NFkB block 66, KKLEB cytotox -66
CN(C(=O)c1cnc(N2CCN(c3ncccn3)CC2)c2ccccc12)c1ccc(Cl)cc1	Peg3 promoter 62
COc1cc(/C=C(/C#N)C(=O)Nc2ccc(C)cc2)ccc1Oc1nc(Cl)ncc1F	Peg3 promoter 51
CC(C)N(Cc1ccccc1)C(=O)COC(=O)c1cc[n+]([O-])cc1	none
O=C(Nc1cccnc1)c1ccc(N2CCOCC2)c([N+](=O)[O-])c1	none
Cn1cc(Br)c(C(=O)Nc2sc3c(c2C#N)CCC3)n1	none (no result: MITF TRPM1 inh)
CN(CC1CCCO1)S(=O)(=O)c1ccc(C(=O)Nc2ccccc2F)cc1 (configuration not stated)	none
Cc1cc(N/N=C/c2ccc(O)cc2)c2cccc(C)c2n1	Peg3 promoter 110
O=C1c2ccccc2C(=O)c2cc(N3CCCCC3)ccc21	KKLEB cytotox -63
CCOC(=O)c1c(N2C(=O)C=CC2=O)sc(C)c1C	MITF TRPM1 inh 60.8, Peg3 promoter 105.1, HIF-2a inh 46.8
CC(C)c1nc2c(c(=O)c3ccccc3n2C)c(=O)n1CCc1ccccc1	none (no result: MITF TRPM1 inh)
Cc1nc2c(o1)C(=O)c1ccccc1C2=Nc1ccccc1	MITF TRPM1 inh 94, Shn3 3UTR inh 94, Peg3 promoter 104, CF NFkB block 89, KKLEB cytotox -84
COc1ccc(NC(=O)CS(=O)(=O)c2cn(CC(=O)N3CCCC3)c3ccccc23)c(OC)c1	none
O=S(=O)(Nc1ccccc1)c1ccc(-c2cnc(C3CC3)o2)cc1	none
Cc1ccc(NC(=O)CSc2nnnn2-c2ccc3c(c2)OCO3)cc1C	CF NFkB block 64.7, KKLEB cytotox -54.0
CCCn1c(=N)n(CC(=O)c2ccc([N+](=O)[O-])cc2)c2ccccc21	Peg3 promoter 60
Cc1ccc2c(c1)c(C1=c3ccccc3=NC1=O)c(O)n2C	Shn3 3UTR inh 96, HIF-2a inh 42, CF NFkB block 53
COC(=O)C1=C(C)N(Cc2ccc(C)cc2)C(=O)/C1=C\c1cc(OC)c(OC)c(OC)c1	HIF-2a inh 51
CCOC(=O)C(CC)/C(C)=N\NC(=O)c1ccccc1O (configuration not stated)	Peg3 promoter 54
CCN1CCN(Cc2ccc(NC(=O)c3cc(NC(=O)c4cncc(-c5cccs5)c4)cc(OC)c3)cc2C(F)(F)F)CC1	Shn3 3UTR inh 98 (no result: MITF TRPM1 inh)
Cc1ccc(CNC(=S)Nc2ccc3c(c2)c(=O)n(C)n3Cc2cccc(C(F)(F)F)c2)cc1	none (no result: MITF TRPM1 inh)

High-throughput results (PubChem BioAssay)
